Screening results (PubChem BioAssay)
Tgondii IFNg = T. gondii growth inhibition under IFN-gamma. hit rate 3.8% among 69,000. Toxoplasma gondii growth in IFN-gamma-treated host cells; hits give low values. AID 1259416. activity change, negative = inhibition, % (no concentration beside the values); in the data active = activity change below about -70%, passing the limit was not always enough;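 also: host cells are HeLa cells infected with Toxoplasma gondii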
The depositor's hits bear a star; ! = a repeat was not active. The sample as a whole holds a higher share of hits than the screen did.

How did CCCS(=O)(=O)N1CCC2(CC1)CC(CC(=O)NCC1CC1)c1ccccc12 (centres undefined) do in these assays?
Tgondii IFNg: 78.5

How did CCCC(=O)N1CCc2c([nH]c3ccccc23)C1c1ccc(Cl)cc1 (centres undefined) do in these assays?
Tgondii IFNg: -104.4*

Results for CCN(CC)c1ncnc2c1cnn2CC(=O)Nc1cccc(F)c1 ?
Tgondii IFNg: -75.0*

How did O=S(=O)(c1ccc(Cl)cc1)N1CCc2nc(-c3ccccc3)sc2C1 do in these assays?
Tgondii IFNg: 19.0

How did COCCN(Cc1cnn(C)c1)C(=O)c1cccc(Cl)c1Cl do in these assays?
Tgondii IFNg: 1.8

What do the screens show for `COc1ccc(N2CCN(CCNc3nc(-c4ccc(Cl)cc4)nc4ccccc34)CC2)cc1`?
Tgondii IFNg: 151.9

What do the screens show for `COc1cccc(-c2nc(Cn3nnc(C(=O)Nc4ccccc4)c3C)c(C)o2)c1OC`?
Tgondii IFNg: -50.2

Results for COc1cccc(-c2cn[nH]c2C2CCN(C(=O)c3onc4ccccc34)CC2)c1 ?
Tgondii IFNg: -9.4

How did Cc1cc(C(=O)N2CCc3ncc(CN(C)C(C)C)n3CC2)no1 do in these assays?
Tgondii IFNg: -42.5

What do the screens show for `CCCc1noc(CN(C)C(=O)c2[nH]c3ccc(C)cc3c2C)n1`?
Tgondii IFNg: -34.8

What do the screens show for `CCOc1ccc(C2c3[nH]c4ccccc4c3CCN2C(=O)c2cccc(F)c2)cc1` (centres undefined)?
Tgondii IFNg: -112.8*

How did Cn1c(-c2ccc(Cl)cc2)n[nH]c1=S do in these assays?
Tgondii IFNg: -96.9*

How did CC1CCN(c2ncnc3c2cnn3CC(=O)Nc2cccc(Cl)c2)CC1 do in these assays?
Tgondii IFNg: -86.8*

Results for CCC(=O)NCc1cccc(-c2ccc(OC)cc2OC)c1 ?
Tgondii IFNg: -1.1

What do the screens show for `CCCN1C(=O)CCc2cc(NC(=O)c3sccc3C)ccc21`?
Tgondii IFNg: 53.9

How did Cc1nc(-c2ccc(F)cc2)sc1-c1ccc(SCc2cccc(C(F)(F)F)c2)nn1 do in these assays?
Tgondii IFNg: -0.9

What do the screens show for `C=CCOCc1nnc2n1CCN(C(=O)c1ccc[nH]1)C2`?
Tgondii IFNg: -0.7

How did COC(=O)[C@H](Cc1ccccc1)NC(=O)[C@@H](N)CC(=O)O do in these assays?
Tgondii IFNg: 16.2

Results for CC(C)c1ccc2c(c1)CCC1[C@](C)(CN)CCC[C@]21C (some centres undefined) ?
Tgondii IFNg: -8.8

What do the screens show for `OCC1(CCOc2ccccc2)CCCN(c2nnnn2-c2ccccc2)C1` (centres undefined)?
Tgondii IFNg: -6.4

How did CCCCC(=O)Nc1cc(C(=O)O)ccc1N1CCC(C(N)=O)(N2CCCCC2)CC1 do in these assays?
Tgondii IFNg: 28.6

Results for Cc1cc(NC(=O)Cn2cc(C(=O)NCCc3ccccc3C)ccc2=O)no1 ?
Tgondii IFNg: 34.4

What do the screens show for `CCOc1ccc(-c2nc(Cn3ccn4nc(-c5ccc(OC)cc5)cc4c3=O)c(C)o2)cc1`?
Tgondii IFNg: 9.6

Results for Cc1nc(-c2ccccc2)sc1CCNS(=O)(=O)c1ccccc1 ?
Tgondii IFNg: 368.7

Results for Cc1ccc(-c2nc(CN3CCN(C(=O)Nc4ccc(F)cc4)CC3)c(C)o2)cc1 ?
Tgondii IFNg: 2.4

Results for COCC(=O)Nc1ccc(-c2ccc(-c3ccn[nH]3)cc2)cc1 ?
Tgondii IFNg: 322.7

Results for CSc1ccc(CN2CCCC(OCc3cccnc3)C2)cc1 (centres undefined) ?
Tgondii IFNg: 1.6

What do the screens show for `O=C(NCc1cccnc1-n1ccnc1)c1cnc(CN2CCCC2)s1`?
Tgondii IFNg: -2.9

What do the screens show for `Cc1ccc(CN2C[C@@H]3c4nc(N5CCCC(C)C5)ncc4CS(=O)(=O)[C@H]3C2)cc1` (some centres undefined)?
Tgondii IFNg: 169.9

Results for Cc1ccsc1CN(Cc1ncc[nH]1)C1CC1 ?
Tgondii IFNg: 5.8

How did CS(=O)(=O)NC1CC2(CCN(C(=O)c3ccsc3)CC2)C1 do in these assays?
Tgondii IFNg: 288.4

How did O=C(NC1CCC12CCN(C(=O)c1ccco1)CC2)c1cnccn1 (centres undefined) do in these assays?
Tgondii IFNg: 2.8

How did Cc1ccc(-c2nc(C)c(CCNC(=O)C(=O)Nc3ccccc3F)s2)cc1 do in these assays?
Tgondii IFNg: -18.4

How did Cc1nc2nc[nH]n2c(=O)c1CC(=O)Nc1ccc2c(c1)CN(Cc1ccccc1)C2 do in these assays?
Tgondii IFNg: -5.5

What do the screens show for `COc1ccc(CNC(=O)CC2N=C3c4ccccc4N=C(SCc4cc(=O)n5ccccc5n4)N3C2=O)cc1` (centres undefined)?
Tgondii IFNg: 11.1

Results for C/C=C/c1ccc2c(c1)O[C@@H](CN(C)C(=O)Nc1ccc(OC)cc1)[C@@H](C)CN([C@@H](C)CO)S2(=O)=O ?
Tgondii IFNg: 100.2

Results for Cc1cccc(C)c1OCc1cc(C(=O)N(C)Cc2n[nH]c3c2CCCC3)no1 ?
Tgondii IFNg: -22.4

Results for O=C(Cn1c(-c2ccco2)cc2cccnc21)NCCOc1ccccc1 ?
Tgondii IFNg: 95.5

How did CC12CCC3c4ccc(O)cc4C=CC3C1CCC2=O (centres undefined) do in these assays?
Tgondii IFNg: -88.4*

What do the screens show for `COc1ccc(-c2nnc(-c3nc(NCc4ccccc4C)c4ccccc4n3)o2)cc1`?
Tgondii IFNg: 32.0
